Data: PubChem BioAssay (Tox21)
Results filed as inconclusive are left out. Activity calls are given as the source filed them. Calls follow the shape of the dose curve; as a rule, active = well fitted activation curve with a large enough effect in the repeat runs; inconclusive = weak or mixed curves; inactive = flat fitted curve, though single readings scatter.

assay: A CellTox Green Cytotoxicity Assay to monitor cytotoxicity in HEK293 cells - 16 hour (AID 1224888); conditions: CellTox Green fluorescence; series mostly up to 76.8 µM; activity change: at the top concentration; also: nearly all actives have a fitted effect of over 35% in size
Description: National Center for Advancing Translational Sciences [NCATS]
NIH Chemical Genomics Center [NCGC]
U.S. Environmental Protection Agency [EPA]
National Institutes of Environmental Health Sciences [NIEHS]
National Toxicology Program [NTP]
Cell-based models are critical for drug discovery. Determining the natural cytotoxic effects resulting from test compounds is an essential research activity. A CellTox Green Cytotoxicity Assay to monitor cytotoxicity in real time of continues cell culture during 40 hours of the compound treatment was used to screen Tox21 10K library compounds in Hek293 cells. CellTox Green Cytotoxicity Assay is a nonlytic, homogeneous, biofluorescent method to measure cytotoxicity in cell culture after experimental manipulation. The assay system uses a proprietary asymmetric cyanine dye that is excluded from viable cells but preferentially stains the dead cell's DNA. […] Viable cells produce no appreciable increases in fluorescence. Therefore, the fluorescence signal produced by the binding interaction with dead cell DNA is proportional to cytotoxicity.
The mixture of Hek293 cell suspension and reagents were dispensed at 600cells/6 ul/well in 1536-well tissue culture treated black solid bottom plates using a Multidrop dispenser. After the assay plates were incubated at a 37 C/5% CO2 incubator for 5 hours, 23 nL of compounds dissolved in DMSO, positive and negative controls was transferred to the assay plate by a pintool work station. The plates were incubated at 37 C for 40 hours. The fluorescence intensity were measured at 0h, 8h, 16h, 24h, 32h and 40h time points using ViewLux plate reader during compound treatment.
% is scaled to controls: 0 for no effect and ±100 for the full control effect; potency is read from the fitted curve at half-maximal effect.

**Q.** With `CC(=O)[O-].CC(=O)[O-].CC(=O)[O-].[Sb+3]` as the molecule, how does the activity change read?
**A.** The activity change was 0.422% [at 2.72 µM, active compounds read high] (inactive).

**Q.** For `CCOP(=S)(OCC)SC(CCl)N1C(=O)c2ccccc2C1=O` (stereo not given), which “activity change” value is on record?
**A.** The value was 2.93% (inactive).

**Q.** For `[Cl-].[Cl-].[Sn+2]`, which “activity change” value is on record?
**A.** The value was 0.923% (inactive).

**Q.** Which “activity change” value does the source give for `COc1ccc2c(c1OC)C(=O)O[C@@H]2[C@H]1c2cc3c(cc2CCN1C)OCO3` here?
**A.** Its value is 11.3% (inactive).

**Q.** Which “activity change” value does the source give for `CCO/N=C(\CC)C1=C(O)CC(c2c(C)cc(C)cc2C)CC1=O` (stereo not given) here?
**A.** Its value is -3.51% (inactive).

**Q.** Which “activity change” value does the source give for `c1ccc(N=NNc2ccccc2)cc1` here?
**A.** Its value is 16.9% (inactive).

**Q.** Which “activity change” value does the source give for `Cc1nn(-c2cc(NS(C)(=O)=O)c(Cl)cc2Cl)c(=O)n1C(F)F` here?
**A.** The value was -1.7% (inactive).

**Q.** With `CCC[CH2][Sn]([CH2]CCC)([O]C(C)=O)[O]C(C)=O` as the molecule, how does the Potency read?
**A.** The Potency was 4.4 µM (active).

**Q.** For `CCCCn1cc[n+](C)c1` (tested in a mixture with another compound), which “activity change” value is on record?
**A.** Its value is -3.56% (inactive).

**Q.** For `O=[N+]([O-])[O-].[Tl+]`, which “activity change” value is on record?
**A.** Its value is -2.99% (inactive).

**Q.** With `CN1[C@@H]2CC[C@H]1CC(O)C2` (stereo not given in full) as the molecule, how does the “activity change” value read?
**A.** Its value is 14.8% (inactive).

**Q.** With `CC(=O)[O-].CC(=O)[O-].CC(=O)[O-].[Cr+3]` as the molecule, how does the “activity change” value read?
**A.** The value was 0.0102% (inactive).

**Q.** With `CCC(C)Br` (stereo not given) as the molecule, how does the “activity change” value read?
**A.** The value was 1.34% (inactive).

**Q.** Which “activity change” value does the source give for `BrCC(Br)(Br)Br` here?
**A.** Its value is -0.22% (inactive).

**Q.** With `Cc1cc(C2CC2)nc(Nc2ccccc2)n1` as the molecule, how does the “activity change” value read?
**A.** Its value is 9.92% (inactive).

**Q.** For `CCN(CC)CCc1c[nH]c2ccccc12`, which “activity change” value is on record?
**A.** Its value is -6.85% (inactive).

**Q.** With `COc1c2c(cc3c1OCO3)CCN(C)C2` as the molecule, how does the “activity change” value read?
**A.** Its value is -0.445% [at 35.3 µM, active compounds read high] (inactive).

**Q.** With `COC(=O)c1cc(Oc2ccc(Cl)cc2Cl)ccc1[N+](=O)[O-]` as the molecule, how does the “activity change” value read?
**A.** The value was -0.746% (inactive).

**Q.** With `CCC1COC(Cn2cncn2)(c2ccc(Cl)cc2Cl)O1` (stereo not given) as the molecule, how does the “activity change” value read?
**A.** Its value is 0.675% (inactive).

**Q.** With `CC(=O)O.CC(=O)O.CC(=O)O.CC(=O)O.CC(=O)O.CC(=O)O.CC(=O)O.O.O.[Cr].[Cr].[Cr]` as the molecule, how does the “activity change” value read?
**A.** Its value is -2.94% (inactive).

**Q.** For `c1csc(-c2ccc(-c3cccs3)s2)c1`, which “activity change” value is on record?
**A.** The value was 1.77% (inactive).

**Q.** For `C[C@]12CC[C@H]3[C@@H](CCC4=CC(=O)CC[C@@H]43)[C@@H]1CC[C@@H]2OC(=O)CCc1ccco1`, which “activity change” value is on record?
**A.** The value was 3.14% [at 35.3 µM, active compounds read high] (inactive).

**Q.** Which “activity change” value does the source give for `O=[N+]([O-])c1cccc2cccc([N+](=O)[O-])c12` here?
**A.** The value was -8.09% (inactive).

**Q.** For `CC1=C2C[C@H]3[C@@H](CC=C4C[C@@H](O)CC[C@@]43C)[C@@H]2CC[C@]12O[C@@H]1C[C@H](C)CN[C@H]1[C@H]2C`, which “activity change” value is on record?
**A.** The value was 11.1% [at 35.3 µM, active compounds read high] (inactive).

**Q.** Which “activity change” value does the source give for `CN/C(=N\[N+](=O)[O-])NCc1cnc(Cl)s1` here?
**A.** The value was 2.41% (inactive).

**Q.** With `CC1CN1` (stereo not given) as the molecule, how does the “activity change” value read?
**A.** The value was 5.38% (inactive).

**Q.** Which “activity change” value does the source give for `Clc1ccc(C(c2ccc(Cl)cc2)C(Cl)Cl)cc1` here?
**A.** The value was 19.4% (inactive).

**Q.** Which “activity change” value does the source give for `CCOP(=O)(OCC)Oc1nc(Cl)c(Cl)cc1Cl` here?
**A.** Its value is -1.99% (inactive).

**Q.** For `O=C(CCCCl)c1ccc(F)cc1`, which “activity change” value is on record?
**A.** The value was -5.4% [at 35.3 µM, active compounds read high] (inactive).

**Q.** For `CN1C2CCC(C)(C)C1CC(OC(=O)C(O)(c1cccs1)c1cccs1)C2` (stereo not given), which “activity change” value is on record?
**A.** The value was 9.45% [at 35.3 µM, active compounds read high] (inactive).

**Q.** For `[O]=[Cr](=[O])([OH])[O][Cr](=[O])(=[O])[OH]`, which Potency is on record?
**A.** Its Potency is “inactive”.

**Q.** With `CC(C)N(C(=O)CCl)c1ccccc1` as the molecule, how does the Potency read?
**A.** The Potency was “inactive”.

**Q.** With `Nc1ccc(N=Nc2ccccc2)cc1` as the molecule, how does the “activity change” value read?
**A.** The value was -8.53% (inactive).

**Q.** Which “activity change” value does the source give for `COC(=O)c1ccccc1S(=O)(=O)NC(=O)Nc1nc(C)nc(OC)n1` here?
**A.** The value was 10.4% (inactive).

**Q.** Which Potency does the source give for `CC(=O)[O][Pb]([c]1ccccc1)([c]1ccccc1)[c]1ccccc1` here?
**A.** The Potency was 4.9 µM (active).

**Q.** For `O=c1c2ccccc2c(=O)c2c1cc(Cl)c1[nH]c3c([nH]c12)c(Cl)cc1c(=O)c2ccccc2c(=O)c13`, which “activity change” value is on record?
**A.** Its value is 6.15% (inactive).

**Q.** For `FC(F)C(F)(F)OCC(Cn1cncn1)c1ccc(Cl)cc1Cl` (stereo not given), which “activity change” value is on record?
**A.** The value was 4.75% (inactive).

**Q.** Which “activity change” value does the source give for `CSC(C)(C)/C=N/O` here?
**A.** The value was -11% (inactive).

**Q.** For `S=C=NCCc1ccccc1`, which “activity change” value is on record?
**A.** The value was 15.9% (inactive).

**Q.** For `C=CC(=O)[O][Sn]([CH2]CCC)([CH2]CCC)[CH2]CCC`, which Potency is on record?
**A.** The Potency was 24.5 µM (active).
